Experimental data as given in the supplement of paper PMC6992640.
± gives the standard deviation of the averaged measurements.

Key:
Test in all cases: cell viability (% of vehicle); higher = less cytotoxic
Conditions in all cases: 10 µM; 72 h
HCI01 = test system: HCI01 (cells of a triple-negative basal-like breast cancer xenograft)
HCI03 = test system: HCI03 (cells of an ER-positive luminal breast cancer xenograft)
HCI09 = test system: HCI09 (cells of a triple-negative luminal androgen receptor type breast cancer xenograft)
HCI11 = test system: HCI11 (cells of an ER-positive luminal breast cancer xenograft)
HCI13 = test system: HCI13 (cells of an ER-positive luminal breast cancer xenograft)
HCI16 = test system: HCI16 (cells of a triple-negative basal-like breast cancer xenograft)
UCD52 = test system: UCD52 (cells of a triple-negative basal-like breast cancer xenograft)
WHIM2 = test system: WHIM2 (cells of a triple-negative basal-like breast cancer xenograft)
WHIM30 = test system: WHIM30 (cells of a triple-negative basal-like breast cancer xenograft)
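Further: PDX cells carrying CMV promoter-driven luciferase, viability read as total photon flux per second by IVIS imaging following D-luciferin, vehicle control 0.1% DMSO.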

| Compound | cell viability (HCI01) | cell viability (HCI03) | cell viability (HCI09) | cell viability (HCI11) | cell viability (HCI13) | cell viability (HCI16) | cell viability (UCD52) | cell viability (WHIM2) | cell viability (WHIM30) |
| --- | --- | --- | --- | --- | --- | --- | --- | --- | --- |
| Br.Br.Br.Br.Br.Cc1cc(N2CCN(C3CNC(C(=O)N4CCSC4)C3)CC2)n(-c2ccccc2)n1.Cc1cc(N2CCN(C3CNC(C(=O)N4CCSC4)C3)CC2)n(-c2ccccc2)n1 (stereo not drawn) [Teneligliptin hydrobromide] | 111 ± 3.1 | 95.2 | 82.5 ± 13 | 71.5 | 79.96 ± 0.58 | 88.2 | 82 ± 1.3 | 99 ± 20 | 88.4 ± 3.9 |
| O=C(NCC(O)CO)c1ccncc1Nc1ccc(I)cc1F (stereo not drawn) | 72.8 ± 3.9 | 72.9 | 55.3 ± 28 | 83.1 | 64.4 ± 5.6 | 116 | 70.57 ± 0.44 | 41.9 ± 8.5 | 130 ± 14 |
| [O-][n+]1cccc(CO)c1 [Mepiroxol] | 117 ± 13 | 119 | 105.2 ± 0.98 | 103 | 99.24 ± 0.22 | 97 | 90.9 ± 8.7 | 95.7 ± 9.9 | 139 ± 26 |
| CC1CC(OC(=O)C(O)c2ccccc2)CC(C)(C)C1 (stereo not drawn) [Cyclandelate] | 110 ± 9.8 | 122 | 87.6 ± 4.9 | 89.1 | 73.5 ± 14 | 113 | 80.8 ± 14 | 93.3 ± 10 | 95.91 ± 0.5 |
| O=CC(O)C(O)C(O)CO (stereo not drawn) [Xylose] | 70.5 ± 35 | 96.1 | 91.8 ± 13 | 90.9 | 104 ± 18 | 108 | 83 ± 1.1 | 94.5 ± 4.8 | 129 ± 0.16 |
| CO/C(O)=N/[C@H](C(=O)N1CC2(CC2)C[C@H]1c1ncc(-c2ccc3c(c2)C(F)(F)c2cc(-c4ccc5nc([C@@H]6[C@H]7CC[C@H](C7)N6C(=O)[C@@H](/N=C(\O)OC)C(C)C)[nH]c5c4)ccc2-3)[nH]1)C(C)C [Ledipasvir] | 103 ± 1.7 | 94.4 | 55.6 ± 3.8 | 80.6 | 99 ± 8.5 | 72.3 | 73.6 ± 4.1 | 64.9 ± 9.5 | 104 ± 1.1 |
| Cc1ccccc1C(=O)Nc1ccc(C(=O)N2CCCC(O)c3cc(Cl)ccc32)c(C)c1 (stereo not drawn) [Tolvaptan] | 97.7 ± 38 | 138 | 80.4 ± 7.1 | 85.9 | 101 ± 5 | 159 | 89 ± 4.9 | 92.5 ± 19 | 157 ± 8.1 |
| NC(CSCCCO)C(=O)O (stereo not drawn) [Fudosteine] | 91 ± 9.3 | 103 | 87.1 ± 7.6 | 94.5 | 107 ± 11 | 96.1 | 77.3 ± 4.8 | 112 ± 14 | 91.1 ± 8.5 |
| CC(=O)SCC(Cc1ccccc1)C(=O)NCC(=O)OCc1ccccc1 (stereo not drawn) [Racecadotril] | 106 ± 19 | 111 | 92.8 ± 9.8 | 93.3 | 114 ± 8.9 | 104 | 65.6 ± 16 | 92.8 ± 1.4 | 79.3 ± 9 |
| CC1=C(C(=O)O)N2C(=O)C(NC(=O)C(N)c3ccccc3)C2SC1 (stereo not drawn) [Cephalexin] | 135 ± 38 | 122 | 86.6 ± 21 | 101 | 76.3 ± 2.8 | 113 | 114.8 ± 0.94 | 118 ± 12 | 111 ± 5.6 |
| CCc1ccc(CCOc2ccc(CC3SC(=O)NC3=O)cc2)nc1 (stereo not drawn) [Pioglitazone] | 93 ± 44 | 118 | 123 ± 30 | 104 | 135 ± 16 | 133 | 106 ± 8.1 | 106 ± 21 | 171 ± 1.9 |
| CC1Cc2ccccc2N1NC(=O)c1ccc(Cl)c(S(N)(=O)=O)c1 (stereo not drawn) [Indapamide] | 98 ± 9.9 | 100 | 94.6 ± 4.7 | 88.8 | 110 ± 14 | 128 | 80.2 ± 1.6 | 107 ± 18 | 105 ± 3.4 |
| Clc1ccc(COC(Cn2ccnc2)c2ccc(Cl)cc2Cl)c(Cl)c1 (stereo not drawn) [Miconazole] | 109 ± 41 | 87.6 | 62.3 ± 36 | 82 | 47.3 ± 10 | 120 | 74.4 ± 3 | 99.6 ± 24 | 128 ± 3.7 |
| CC(C(=O)O)c1ccc(C(=O)c2cccs2)cc1 (stereo not drawn) [Suprofen] | 116 ± 29 | 133 | 97.9 ± 4 | 69.5 | 114 ± 7.9 | 125 | 102.3 ± 0.22 | 107 ± 3.9 | 100 ± 15 |
| NCC1OC(OC2C(CO)OC(OC3C(O)C(N)CC(N)C3OC3OC(CN)C(O)C(O)C3N)C2O)C(N)C(O)C1O.O=S(=O)(O)O (stereo not drawn) [Neomycin sulfate] | 90.1 ± 22 | 135 | 91.8 ± 9.7 | 95.9 | 79.9 ± 2.5 | 111 | 92.9 ± 8.6 | 102 ± 7.7 | 95.9 ± 4.7 |
| O=S(=O)([O-])Oc1ccc(C(c2ccc(OS(=O)(=O)[O-])cc2)c2ccccn2)cc1.[Na+].[Na+] [Sodium Picosulfate] | 103 ± 33 | 119 | 102 ± 6 | 86.7 | 116 ± 6.3 | 117 | 90.71 ± 0.14 | 91.2 ± 20 | 101 ± 5.3 |
| CN(C)C(=O)c1cc2cnc(Nc3ccc(N4CCNCC4)cn3)nc2n1C1CCCC1 | 109 ± 4.3 | 135 | 114 ± 30 | 138 | 126 ± 13 | 91.7 | 148 ± 8.1 | 108 ± 13 | 130 ± 9.5 |
| CCCCCOc1ccc(-c2cc(-c3ccc(C(=O)NC4CC(O)C(O)NC(=O)C5C(O)C(C)CN5C(=O)C(C(O)CC(N)=O)NC(=O)C(C(O)C(O)c5ccc(O)c(OS(=O)(=O)[O-])c5)NC(=O)C5CC(O)CN5C(=O)C(C(C)O)NC4=O)cc3)no2)cc1.[Na+] (stereo not drawn) [Micafungin sodium] | 104 ± 7.9 | 96.4 | 85.7 ± 5.6 | 92.6 | 113 ± 4 | 93.3 | 75.7 ± 12 | 39.4 ± 2.2 | 99 ± 12 |
| O=C(NCCN1CCOCC1)c1ccc(Cl)cc1 | 129.4 ± 0.71 | 171 | 114 ± 22 | 113 | 102 ± 2.1 | 110 | 109 ± 8.9 | 111 ± 16 | 138 ± 4 |

| Compound | cell viability (HCI01) | cell viability (HCI03) | cell viability (HCI09) | cell viability (HCI11) | cell viability (HCI13) | cell viability (HCI16) | cell viability (UCD52) | cell viability (WHIM2) | cell viability (WHIM30) |
| --- | --- | --- | --- | --- | --- | --- | --- | --- | --- |
| CCCc1nn(C)c2c(=O)nc(-c3cc(S(=O)(=O)N4CCN(C)CC4)ccc3OCC)[nH]c12 [Sildenafil] | 83.6 ± 6.4 | 101 | 82.8 ± 18 | 73.3 | 73.7 ± 3.3 | 103 | 82.8 ± 2.1 | 92.4 ± 1 | 105.82 ± 0.018 |
| CC(=O)NC(CS)C(=O)O (stereo not drawn) [Acetylcysteine] | 91.6 ± 7.3 | 113 | 94.3 ± 16 | 90 | 97.3 ± 27 | 118 | 89.98 ± 0.47 | 124 ± 1.8 | 96.8 ± 14 |
| COCCCN1CCC(NC(=O)c2cc(Cl)c(N)c3c2OCC3)CC1 [Prucalopride] | 86.2 ± 8.4 | 134 | 99.9 ± 20 | 94.2 | 120 ± 13 | 122 | 89.3 ± 11 | 91.4 ± 9.2 | 123 ± 2.2 |
| CCOC(=O)n1ccn(C)c1=S [Carbimazole] | 90.9 ± 7.9 | 145 | 95 ± 11 | 93.4 | 66.4 ± 18 | 101 | 95.5 ± 7.5 | 104 ± 30 | 135 ± 11 |
| CCCCNC(=O)NS(=O)(=O)c1ccc(C)cc1 [Tolbutamide] | 80.9 ± 42 | 118 | 91.4 ± 5.3 | 83.6 | 88.9 ± 3.6 | 101 | 96.6 ± 5.1 | 105 ± 25 | 101 ± 8.5 |
| NCCCC(O)(P(=O)([O-])O)P(=O)(O)O.[Na+] [Alendronate sodium] | 102 ± 7.7 | 111 | 95.1 ± 18 | 97.3 | 97.6 ± 3.9 | 97.1 | 79 ± 5.8 | 93.7 ± 13 | 116 ± 8.4 |
| CS(=O)(=O)O.N#CC1(c2ccc(NC(=O)c3cccnc3NCc3ccncc3)cc2)CCCC1 [Apatinib] | 140 ± 88 | 109 | 33.4 ± 8.3 | 65.4 | 65 ± 2 | 119 | 48.5 ± 6.5 | 85.3 ± 4.8 | 105 ± 19 |
| Nc1nc(=O)c2c(CCc3ccc(C(=O)NC(CCC(=O)[O-])C(=O)[O-])cc3)c[nH]c2[nH]1.[Na+].[Na+] (stereo not drawn) [Pemetrexed] | 94.1 ± 3.5 | 102 | 88.7 ± 10 | 92.9 | 105 ± 5.3 | 105 | 93.4 ± 13 | 95.2 ± 9.6 | 130 ± 10 |
| COc1cc2nc(N(C)CCCNC(=O)C3CCCO3)nc(N)c2cc1OC.Cl (stereo not drawn) [Alfuzosin HCl] | 103 ± 3 | 97.4 | 105 ± 8.8 | 113 | 101 ± 24 | 113 | 91.6 ± 8.4 | 85.5 ± 3 | 133 ± 8.8 |
| C=CC(=O)N1CCCC(n2nc(-c3ccc(Oc4ccccc4)cc3)c3c(N)ncnc32)C1 (stereo not drawn) | 80.2 ± 24 | 69 | 56.2 ± 21 | 83.8 | 87.9 ± 8.6 | 55.6 | 76.7 ± 4.3 | 70.4 ± 7.2 | 103 ± 9.7 |
| CN1CCC(OC(c2ccccc2)c2ccccc2)CC1.Cl [Diphenylpyraline HCl] | 86 ± 3.4 | 99.9 | 97.7 ± 17 | 106 | 97.2 ± 13 | 91.7 | 75.5 ± 12 | 84.7 ± 21 | 107 ± 14 |
| COc1cc(C(C)=O)ccc1OCCCN1CCC(c2noc3cc(F)ccc23)CC1 [Iloperidone] | 153 ± 25 | 101 | 117 ± 19 | 103 | 121 ± 14 | 172 | 88.2 ± 1.8 | 106 ± 6 | 122.82 ± 0.035 |
| CC(=O)Oc1cc2c(s1)CCN(C(C(=O)C1CC1)c1ccccc1F)C2.Cl (stereo not drawn) [Prasugrel hydrochloride] | 140 ± 12 | 137 | 109 ± 14 | 120 | 74.2 ± 5.5 | 149 | 110 ± 20 | 110.1 ± 0.98 | 133 ± 10 |
| CN1CCc2nc(C(=O)NC3CC(C(=O)N(C)C)CCC3NC(=O)C(=O)Nc3ccc(Cl)cn3)sc2C1.Cc1ccc(S(=O)(=O)O)cc1.O (stereo not drawn) [Edoxaban tosylate monohydrate] | 102 ± 2.5 | 92.1 | 87.2 ± 11 | 91.2 | 109 ± 8.7 | 81.1 | 88.8 ± 16 | 96.4 ± 8.8 | 120 ± 4.4 |
| COc1ccc2[n-]c(S(=O)Cc3ncc(C)c(OC)c3C)nc2c1.COc1ccc2[n-]c(S(=O)Cc3ncc(C)c(OC)c3C)nc2c1.[Mg+2] (stereo not drawn) [Esomeprazole Magnesium] | 77 ± 60 | 143 | 84.6 ± 31 | 92.6 | 165 ± 18 | 112 | 99.55 ± 0.87 | 94.2 ± 9.3 | 181 ± 29 |
| Cl.O=C1c2cccc3c2C(CCC3)CN1C1CN2CCC1CC2 (stereo not drawn) [Palonosetron HCl] | 86 ± 15 | 87.8 | 118 ± 38 | 94.8 | 100 ± 12 | 111 | 76.3 ± 4.4 | 82.6 ± 5.7 | 104 ± 8.2 |
| COc1cc(Nc2nc3ccccc3nc2NS(=O)(=O)c2ccc(NC(=O)c3ccc(C)c(OC)c3)cc2)cc(OC)c1 | 86.4 ± 4.2 | 102 | 49.675 ± 0.011 | 86.9 | 66.9 ± 17 | 94.9 | 84.5 ± 8.2 | 54.3 ± 12 | 88.5 ± 24 |
| Nc1ccn(C2OC(CO)C(O)C2O)c(=O)n1 (stereo not drawn) [Cytidine] | 101 ± 36 | 131 | 98.9 ± 9.3 | 105 | 87.1 ± 7 | 122 | 92.5 ± 19 | 108 ± 18 | 146 ± 29 |
